Source: PubChem (National Center for Advancing Translational Sciences (NCATS))
NPC1 promoter act = qHTS Assay for NPC1 Promoter Activators. Huh7 NPC1 promoter luciferase reporter, 24 h. Potency, µM (doses to about 9.22 µM), inactives show top-dose activation, most hits filed as activators. 320,000 compounds, 2.4% hits. AID 485313, 2010; note: % of control where 0% means no effect; nearly all actives have a fitted effect of over 60% in size
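Huh7 cells stably carrying NPC1 promoter–luciferase, plated in Opti-MEM with 10% FBS for 2 h, were exposed to compound in DMSO for 24 h at 37 °C; luciferase reagent was added for 10 min and luminescence read.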
Rab9 promoter act = qHTS Assay for Rab9 Promoter Activators; Huh7 Rab9 promoter-luciferase reporter, luminescence, 24 h; Potency, µM (doses to about 9.22 µM), inactives show at the highest dose activation, negative = inhibition, most hits filed as activators; 320,000 compounds, 2.8% hits; AID 485297, 2010; note: % of control where 0% means no effect; nearly all actives have a fitted effect of over 60% in size
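Rab9 promoter-driven luciferase in stably transfected Huh7 cells; 1500 cells/well rested 2 h, exposed to compound in DMSO for 24 h at 37 °C, 5% CO2. Luminescence read 10 min after adding luciferase reagent at ambient temperature.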
ELG1 repair inh = qHTS screen for small molecules that inhibit ELG1-dependent DNA repair in human embryonic kidney (HEK293T) cells expressing luciferase-tagged ELG1; 330,000 compounds, 2.3% hits; AID 504467, 2011; HEK293T ELG1-luciferase reporter, luminescence, 16 h; DNA damage induced by 5-fluorouridine; Potency, µM (titrated, usually from 46.1 µM), without a hit: top-dose activity change, negative = inhibition, hits mostly inhibitors; note: % is set by controls: 0 for no effect and ±100 for the full control effect; nearly all actives have a fitted effect of over 55% in size
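5-Fluorouridine DNA damage + compound/DMSO, 2,000 cells/well, 16 h, 37 °C/5% CO2. ONE-Glo, 30 min RT, luminescence. Readout = decrease in reporter signal.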
SMN2 splice enh = qHTS Assay for Enhancers of SMN2 Splice Variant Expression. Potency, µM (top dose mostly 46.1 µM), without a hit: at the highest dose activity change, positive = activation, most hits filed as activators. HEK293 SMN2-luciferase splicing reporter, luminescence, 30-36 h. 210,000 compounds, 2.8% hits; note: % of control where 0% means no effect; nearly all actives have a fitted effect of over 55% in size
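HEK293 cells carry an SMN2 […]–luciferase reporter in which exon 7 inclusion puts luciferase in frame. Cells were plated 10-12 h before compound addition, then incubated 30-36 h at 37C. ONE-Glo luminescence was read; sodium butyrate at 4.5 mM final served as control.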
FLuc modulator = qHTS profiling assay for firefly luciferase inhibitor/activator using purifed enzyme and Km concentrations of substrates (counterscreen for miR-21 project) | Luciferin 4-monooxygenase (Photinus pyralis), P08659 | purified FLuc, Km substrates, luminescence inhibition | Potency, µM (highest dose often 57.5 µM), for the others: at the highest dose activity change, negative = inhibition, most hits filed as inhibitors | 360,000 compounds, 6.9% hits | AID 588342, 2011;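 note: plate controls were vehicle for no effect and reference inhibitor for full effect; nearly all actives have a fitted effect of over 55% in size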
Target sequence (P08659 whole entry, looked up): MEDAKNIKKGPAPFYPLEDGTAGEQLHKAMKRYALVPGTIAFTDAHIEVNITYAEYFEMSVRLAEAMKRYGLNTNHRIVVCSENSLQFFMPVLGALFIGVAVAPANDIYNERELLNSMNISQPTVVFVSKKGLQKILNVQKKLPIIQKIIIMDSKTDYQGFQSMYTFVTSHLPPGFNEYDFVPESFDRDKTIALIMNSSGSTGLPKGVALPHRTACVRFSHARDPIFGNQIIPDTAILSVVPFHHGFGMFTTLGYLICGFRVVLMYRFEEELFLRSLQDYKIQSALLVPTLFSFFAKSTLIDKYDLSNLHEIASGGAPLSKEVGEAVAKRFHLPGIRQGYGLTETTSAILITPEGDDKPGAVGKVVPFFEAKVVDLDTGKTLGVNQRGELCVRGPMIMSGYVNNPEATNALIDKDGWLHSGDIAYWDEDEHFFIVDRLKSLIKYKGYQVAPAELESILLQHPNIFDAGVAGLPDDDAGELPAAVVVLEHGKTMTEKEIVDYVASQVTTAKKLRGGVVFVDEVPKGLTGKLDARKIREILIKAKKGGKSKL
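Purified P. pyralis luciferase, 10 nM final, with Km-level 10 uM D-luciferin and 10 uM ATP in 50 mM Tris acetate pH 7.5, 10 mM Mg acetate, 0.01% Tween-20, 0.05% BSA; 6-point qHTS titration about 60 µM downward; luminescence read.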
ELG1 genotoxic = qHTS screen for small molecules that induce genotoxicity in human embryonic kidney (HEK293T) cells expressing luciferase-tagged ELG1; Potency, µM (highest dose often 46 µM), for inactives: at the top dose activity change, positive = activation, usual class: activators; AID 504466, 2011; 330,000 compounds, 1.3% hits; HEK293T ELG1-luciferase reporter, luminescence, 16 h; note: % of control where 0% means no effect; nearly all actives have a fitted effect of over 60% in size
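Step 1: seed 2,000 HEK293T ELG1-luciferase cells per well. Step 2: add compound or DMSO, incubate 16 hr at 37 °C. Step 3: ONE-Glo, 30 min at room temperature, read luminescence.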
The depositor's hits bear a star; u = inconclusive; x = not tested or not shown; [ ] = remark or other dose. Rows were chosen to be rich in hits. Some 9.3% of all compounds tested hit in one or more screens of this group. Calls come from the whole dose curve; as a rule, active = well fitted curve in the direction sought with a large enough effect; inconclusive = small, poorly fitted or top-dose-only effect, or another doubt; inactive = no such curve, though single readings can be large; an effect the other way counts as inactive or inconclusive. Potency is the fitted concentration of half-maximal effect.

SMILES	NPC1 promoter act	Rab9 promoter act	ELG1 repair inh	SMN2 splice enh	FLuc modulator	ELG1 genotoxic
COc1cc(C=O)ccc1OCC(=O)Nc1cccc(S(=O)(=O)N(C)c2ccccc2)c1	-2%	0%	u	x	-18%	1%
CCOc1ccc(-c2cc(CCCC(=O)NCCCOC)no2)cc1	-2%	8%	u	17%	12µM*	0%
Cn1c(Cl)nc2ccccc21	-7%	-1%	u	u	2%	-3%
CCC(=O)Nc1nc(-c2ccc3c(c2)OCCO3)cs1	0.5µM*	3.2µM*	u	2.5µM*	6µM*	2.1µM*
O=C(Nc1cccc(-c2nc3ncccc3o2)c1)c1cc2ccccc2o1	u	u	u	1%	8.5µM*	-2%
NC(=O)c1c(NC(=O)c2ccc(F)cc2Cl)sc2c1CCC2	u	u	u	x	13µM*	-2%
Cc1cccc(Cn2c(NCC(C)O)nc3c2c(=O)n(C)c(=O)n3C)c1 (stereo unspecified)	-9%	-23%	15µM*	-91%	6%	-6%
COC(=O)CC(=O)CSc1nc2c(cc1C#N)CCC2	2%	20%	u	1.3µM*	13µM*	27%
CCC(C)Nc1nnnc2c1sc1nc3c(cc12)COC(C)(C)C3 (stereo unspecified)	4%	1%	23µM*	-2%	-7%	-5%
COC(=O)c1ccc(C(=O)OC)c(NC(=O)CN(C)Cc2ccc(Cl)c(Cl)c2)c1	-3%	-1%	u	-5%	-1%	-8%
CCOc1ccc2nc(N)sc2c1	x	x	x	29%	x	x
O=C(Nc1ccc2c(c1)OCO2)N1CCN(c2ccccc2Cl)CC1	u	u	u	1%	19µM*	u
C/C(CC(=O)Nc1ccc(Cl)c(C(F)(F)F)c1)=N\NC(=O)c1cccc(O)c1	-2%	0%	-9%	13%	-12%	-3%
Cc1ccc(-c2ccc(CCC(=O)O)o2)cc1	4%	19%	u	u	11µM*	11%
Cc1cccc(Nc2c3c(nc4ccccc24)CCC3)c1	1%	-1%	21µM*	x	4%	-15%
O=C(O)CSc1ncccn1	0%	-9%	8%	14%	-1%	-2%
Cc1nc(-n2nc(C)c(CCC(C)C)c2C)sc1C(=O)Nc1cccc(Cl)c1	x	x	x	x	0%	x
Cc1nn(-c2ccccc2)c(N2CCCC2)c1/C=C1\N=C(c2ccc(F)cc2)OC1=O	0%	-1%	-6%	-41%	5%	-3%
O=C(O)c1cccc(OCCN2CCCC2=O)c1	3%	3%	7%	x	1%	0%
CCC(C)(C)NS(=O)(=O)c1cc(-c2cc(C)no2)ccc1C	x	x	x	x	-13%	x
COC(=O)CSc1nnc(-c2ccc(OC)cc2OC)o1	3%	-1%	16%	-1%	21µM*	6%
COc1ccc(Cn2c(SCc3ccc(C(=O)NCc4ccccc4F)cc3)nc3cccnc32)cc1	x	x	x	-15%	-19%	x
NC(=O)c1sc2nc(-c3ccco3)ccc2c1N	u	u	u	u	11µM*	u
